ChEMBL document CHEMBL1961873, “Compounds: GSK PKIS; Assays: Nanosyn kinase panel” (2012)

How the values were obtained:
[1] = biological target: T1, Serine/threonine-protein kinase D2 (Homo sapiens) (UniProt Q9BZL6); settings: at 1 µM;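 note: mean value of PRKD2 inhibition, from the GSK PKIS screening panel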
T1 sequence (whole entry): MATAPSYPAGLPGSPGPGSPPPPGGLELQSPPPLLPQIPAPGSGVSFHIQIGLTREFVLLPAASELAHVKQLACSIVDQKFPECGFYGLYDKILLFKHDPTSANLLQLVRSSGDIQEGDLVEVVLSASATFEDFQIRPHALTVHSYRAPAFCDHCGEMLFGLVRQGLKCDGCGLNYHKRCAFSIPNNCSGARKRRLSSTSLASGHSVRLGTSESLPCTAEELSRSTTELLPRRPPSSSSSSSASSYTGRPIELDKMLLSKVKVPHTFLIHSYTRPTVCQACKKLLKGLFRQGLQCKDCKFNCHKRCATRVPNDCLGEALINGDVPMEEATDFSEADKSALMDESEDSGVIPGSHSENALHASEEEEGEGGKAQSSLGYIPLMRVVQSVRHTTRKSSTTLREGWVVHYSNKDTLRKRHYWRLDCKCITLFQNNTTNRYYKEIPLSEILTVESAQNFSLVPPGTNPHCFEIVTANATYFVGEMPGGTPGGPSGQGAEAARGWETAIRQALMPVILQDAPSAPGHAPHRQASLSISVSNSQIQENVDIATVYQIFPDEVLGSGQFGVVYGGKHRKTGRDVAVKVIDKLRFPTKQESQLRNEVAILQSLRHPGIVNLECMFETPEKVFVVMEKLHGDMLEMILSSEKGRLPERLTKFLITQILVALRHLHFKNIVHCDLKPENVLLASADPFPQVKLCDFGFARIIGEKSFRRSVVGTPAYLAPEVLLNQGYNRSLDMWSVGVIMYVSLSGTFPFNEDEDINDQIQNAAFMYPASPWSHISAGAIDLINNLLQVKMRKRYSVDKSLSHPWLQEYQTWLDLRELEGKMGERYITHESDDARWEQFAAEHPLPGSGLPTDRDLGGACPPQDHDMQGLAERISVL

[2] = biological target: T2, Serine/threonine-protein kinase D3 (Homo sapiens) (UniProt O94806); settings: at 0.1 µM
T2 sequence (whole entry): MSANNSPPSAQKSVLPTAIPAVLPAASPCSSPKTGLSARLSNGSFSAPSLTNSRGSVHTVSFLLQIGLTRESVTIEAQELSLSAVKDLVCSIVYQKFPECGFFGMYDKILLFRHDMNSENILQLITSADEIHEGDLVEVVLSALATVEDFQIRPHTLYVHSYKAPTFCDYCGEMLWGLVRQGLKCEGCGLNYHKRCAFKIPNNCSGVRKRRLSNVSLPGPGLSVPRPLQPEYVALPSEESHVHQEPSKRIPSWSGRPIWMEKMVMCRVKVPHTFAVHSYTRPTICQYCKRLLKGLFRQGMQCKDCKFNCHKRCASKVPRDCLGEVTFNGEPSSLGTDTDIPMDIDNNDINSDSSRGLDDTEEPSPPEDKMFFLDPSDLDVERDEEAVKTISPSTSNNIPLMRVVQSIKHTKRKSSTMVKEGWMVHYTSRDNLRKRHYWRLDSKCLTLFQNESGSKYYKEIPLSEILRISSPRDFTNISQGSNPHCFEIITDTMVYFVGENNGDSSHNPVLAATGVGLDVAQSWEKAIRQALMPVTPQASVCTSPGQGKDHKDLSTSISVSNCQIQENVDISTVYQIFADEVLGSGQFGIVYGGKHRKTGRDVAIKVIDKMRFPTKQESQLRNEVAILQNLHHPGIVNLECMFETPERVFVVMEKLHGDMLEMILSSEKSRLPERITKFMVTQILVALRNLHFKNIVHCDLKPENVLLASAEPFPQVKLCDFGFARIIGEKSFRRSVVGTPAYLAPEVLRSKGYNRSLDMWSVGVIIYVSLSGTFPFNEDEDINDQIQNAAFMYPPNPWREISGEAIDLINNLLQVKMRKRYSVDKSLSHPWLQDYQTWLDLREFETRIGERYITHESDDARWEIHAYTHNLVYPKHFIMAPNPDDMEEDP

[3] = biological target: T2, Serine/threonine-protein kinase D3 (Homo sapiens); settings: at 1 µM
[4] = biological target: T3, cGMP-dependent protein kinase 1 (Homo sapiens) (UniProt Q13976); settings: at 0.1 µM
T3 sequence (whole entry): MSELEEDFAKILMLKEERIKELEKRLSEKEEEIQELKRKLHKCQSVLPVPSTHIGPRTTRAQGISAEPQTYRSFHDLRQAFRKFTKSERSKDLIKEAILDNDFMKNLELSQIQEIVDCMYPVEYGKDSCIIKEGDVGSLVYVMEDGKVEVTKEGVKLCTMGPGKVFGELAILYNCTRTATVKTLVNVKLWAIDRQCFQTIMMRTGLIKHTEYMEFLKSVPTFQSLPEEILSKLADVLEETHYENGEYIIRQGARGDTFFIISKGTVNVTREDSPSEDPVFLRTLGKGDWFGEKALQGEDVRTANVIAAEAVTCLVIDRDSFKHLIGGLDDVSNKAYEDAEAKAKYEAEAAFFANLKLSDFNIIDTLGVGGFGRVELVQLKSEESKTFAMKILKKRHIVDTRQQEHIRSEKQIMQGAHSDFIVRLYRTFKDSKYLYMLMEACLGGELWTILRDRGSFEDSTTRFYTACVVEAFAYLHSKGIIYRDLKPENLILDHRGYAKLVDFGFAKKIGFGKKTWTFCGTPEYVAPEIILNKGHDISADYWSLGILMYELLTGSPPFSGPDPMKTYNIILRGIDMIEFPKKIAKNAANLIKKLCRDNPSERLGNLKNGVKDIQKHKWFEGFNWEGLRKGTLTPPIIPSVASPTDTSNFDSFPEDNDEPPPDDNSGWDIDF

[5] = biological target: T3, cGMP-dependent protein kinase 1 (Homo sapiens); settings: at 1 µM
[6] = biological target: T4, cGMP-dependent protein kinase 2 (Homo sapiens) (UniProt Q13237); settings: at 0.1 µM
T4 sequence (whole entry): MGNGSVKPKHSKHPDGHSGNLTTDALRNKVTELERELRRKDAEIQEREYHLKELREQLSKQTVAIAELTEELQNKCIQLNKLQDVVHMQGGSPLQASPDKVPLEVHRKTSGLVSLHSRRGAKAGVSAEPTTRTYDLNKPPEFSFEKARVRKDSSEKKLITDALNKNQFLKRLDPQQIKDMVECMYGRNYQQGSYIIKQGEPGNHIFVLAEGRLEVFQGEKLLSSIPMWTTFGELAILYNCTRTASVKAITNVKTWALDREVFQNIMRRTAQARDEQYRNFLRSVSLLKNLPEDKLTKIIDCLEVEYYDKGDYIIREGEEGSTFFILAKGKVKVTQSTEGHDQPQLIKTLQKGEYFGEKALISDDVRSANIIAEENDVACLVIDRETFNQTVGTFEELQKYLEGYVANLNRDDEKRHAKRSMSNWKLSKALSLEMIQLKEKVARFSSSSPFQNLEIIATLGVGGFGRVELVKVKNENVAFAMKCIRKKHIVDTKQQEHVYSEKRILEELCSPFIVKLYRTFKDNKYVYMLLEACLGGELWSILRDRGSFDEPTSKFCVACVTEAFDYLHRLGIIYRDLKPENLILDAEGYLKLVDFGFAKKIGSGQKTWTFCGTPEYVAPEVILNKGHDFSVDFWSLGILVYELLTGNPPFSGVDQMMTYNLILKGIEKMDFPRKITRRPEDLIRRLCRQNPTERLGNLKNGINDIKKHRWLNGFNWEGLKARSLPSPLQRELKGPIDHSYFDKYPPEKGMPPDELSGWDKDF

[7] = biological target: T4, cGMP-dependent protein kinase 2 (Homo sapiens); settings: at 1 µM
[8] = biological target: T5, cAMP-dependent protein kinase catalytic subunit PRKX (Homo sapiens) (UniProt P51817); settings: at 0.1 µM
T5 sequence (whole entry): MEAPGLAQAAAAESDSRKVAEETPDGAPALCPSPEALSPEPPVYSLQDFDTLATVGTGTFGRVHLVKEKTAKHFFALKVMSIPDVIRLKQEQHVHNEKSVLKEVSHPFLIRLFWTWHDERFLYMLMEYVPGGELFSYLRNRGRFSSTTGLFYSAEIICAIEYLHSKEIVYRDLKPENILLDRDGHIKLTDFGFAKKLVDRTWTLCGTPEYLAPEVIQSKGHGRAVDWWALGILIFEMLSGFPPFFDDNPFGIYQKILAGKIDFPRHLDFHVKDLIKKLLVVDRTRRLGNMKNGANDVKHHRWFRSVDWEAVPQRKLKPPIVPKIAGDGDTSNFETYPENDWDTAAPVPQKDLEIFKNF

[9] = biological target: T5, cAMP-dependent protein kinase catalytic subunit PRKX (Homo sapiens); settings: at 1 µM
[10] = biological target: Rho-associated protein kinase 1 (Homo sapiens) (UniProt Q13464); settings: at 0.1 µM;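 note: values are mean percent inhibition of ROCK1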
Chain of Rho-associated protein kinase 1 (Homo sapiens) (Q13464 2-1354 limits assumed): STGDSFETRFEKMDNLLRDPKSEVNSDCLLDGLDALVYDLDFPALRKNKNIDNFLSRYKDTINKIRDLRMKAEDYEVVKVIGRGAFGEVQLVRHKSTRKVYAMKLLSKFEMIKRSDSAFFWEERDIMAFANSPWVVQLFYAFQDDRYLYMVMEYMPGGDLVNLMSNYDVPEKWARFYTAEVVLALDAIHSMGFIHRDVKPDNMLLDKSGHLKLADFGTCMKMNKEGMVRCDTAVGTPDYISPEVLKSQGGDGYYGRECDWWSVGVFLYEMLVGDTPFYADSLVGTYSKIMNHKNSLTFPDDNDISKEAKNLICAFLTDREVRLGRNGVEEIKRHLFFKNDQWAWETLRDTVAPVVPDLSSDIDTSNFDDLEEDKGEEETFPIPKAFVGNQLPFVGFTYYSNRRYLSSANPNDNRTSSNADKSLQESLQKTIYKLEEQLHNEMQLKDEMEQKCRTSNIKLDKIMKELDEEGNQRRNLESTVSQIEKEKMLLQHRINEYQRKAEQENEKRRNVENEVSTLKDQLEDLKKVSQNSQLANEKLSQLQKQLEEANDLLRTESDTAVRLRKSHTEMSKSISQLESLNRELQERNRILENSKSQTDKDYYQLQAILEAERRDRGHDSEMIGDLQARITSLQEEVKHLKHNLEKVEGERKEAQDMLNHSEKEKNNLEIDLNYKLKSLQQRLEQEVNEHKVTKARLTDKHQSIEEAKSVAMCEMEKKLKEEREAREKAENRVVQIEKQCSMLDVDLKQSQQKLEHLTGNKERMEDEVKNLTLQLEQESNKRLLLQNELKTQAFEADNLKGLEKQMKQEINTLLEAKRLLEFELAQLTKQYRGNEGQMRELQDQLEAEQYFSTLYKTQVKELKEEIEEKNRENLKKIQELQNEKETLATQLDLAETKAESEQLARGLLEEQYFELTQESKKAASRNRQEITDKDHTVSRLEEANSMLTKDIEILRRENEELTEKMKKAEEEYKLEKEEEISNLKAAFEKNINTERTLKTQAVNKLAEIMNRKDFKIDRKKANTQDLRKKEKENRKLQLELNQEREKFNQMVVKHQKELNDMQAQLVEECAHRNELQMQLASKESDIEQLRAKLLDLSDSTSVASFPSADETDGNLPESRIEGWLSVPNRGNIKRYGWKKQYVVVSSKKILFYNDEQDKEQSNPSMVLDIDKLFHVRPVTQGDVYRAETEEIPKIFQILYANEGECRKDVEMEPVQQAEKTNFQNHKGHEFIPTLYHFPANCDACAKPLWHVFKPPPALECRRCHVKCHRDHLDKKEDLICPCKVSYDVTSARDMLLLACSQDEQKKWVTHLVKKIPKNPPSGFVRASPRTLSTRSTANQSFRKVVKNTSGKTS

Molecule `O=C1NC(=O)C(N2CCc3ccccc32)=C1c1ccc(Cl)cc1` has an inhibition [1] of 4.56%, an inhibition [2] of 5.53% and an inhibition [3] of 6.02%. It also gave an inhibition [4] of 3.3%, an inhibition [5] of 4.19% and an inhibition [6] of 2.11%. For the same molecule, the inhibition [7] was 4.33%, the inhibition [8] was 1.91% and the inhibition [9] was 0.77%. It also gave an inhibition [10] of 1.88%.

Molecule `NS(=O)(=O)c1ccc(N/N=C2\C(=O)Nc3ccc(C(=O)NCCc4c[nH]cn4)cc32)cc1` has an inhibition [1] of 32.9%, an inhibition [2] of 7.41% and an inhibition [3] of 38.6%. The inhibition [4] was 23.6%, the inhibition [5] was 70.1% and the inhibition [6] was 9.57%. It also gave an inhibition [7] of 50.8%, an inhibition [8] of 2.93% and an inhibition [9] of 12.2%. The inhibition [10] was 1.37%.

`COc1cccc(-n2ncc3c(N/N=C/c4cccc(F)c4)ncnc32)c1` showed an inhibition [1] of -1.18%, an inhibition [2] of -0.44% and an inhibition [3] of -0.79%. It also gave an inhibition [4] of 2.15%, an inhibition [5] of 3.23% and an inhibition [6] of 2.4%. It also gave an inhibition [7] of 3.95%, an inhibition [8] of 1.69% and an inhibition [9] of 2.08%. For the same molecule, the inhibition [10] was 0.34%.

Work on `CCn1c(-c2nonc2N)nc2c(N3CCCC3)nccc21` yielded an inhibition [1] of -0.31%, an inhibition [2] of -0.29% and an inhibition [3] of 0.75%. It also gave an inhibition [4] of 0.96%, an inhibition [5] of 3.63% and an inhibition [6] of 1.09%. For the same molecule, the inhibition [7] was 9.26%, the inhibition [8] was 0.17% and the inhibition [9] was 0.74%. It also gave an inhibition [10] of 3.22%.

`COc1ccc(-c2nn3ncccc3c2-c2ccnc(Nc3ccc(Cl)c(C(F)(F)F)c3)n2)cc1` showed an inhibition [1] of 4.34%, an inhibition [2] of 2.86% and an inhibition [3] of 3.78%. It also gave an inhibition [4] of 0.21%, an inhibition [5] of 0.97% and an inhibition [6] of 0.9%. The inhibition [7] was 2.46%, the inhibition [8] was 0.84% and the inhibition [9] was 3.14%. For the same molecule, the inhibition [10] was 1.25%.

Work on `CS(=O)(=O)CCNCc1nc(-c2ccc3ncnc(Nc4ccc(F)c(Cl)c4)c3c2)cs1` yielded an inhibition [1] of 2.87%, an inhibition [2] of 1.23% and an inhibition [3] of 1.58%. It also gave an inhibition [4] of 1.73%, an inhibition [5] of 3.32% and an inhibition [6] of 0.95%. The inhibition [7] was 2.67%, the inhibition [8] was 0.91% and the inhibition [9] was 1.76%. For the same molecule, the inhibition [10] was 1.23%.

Work on `COc1cc(C)c(NC(=O)CN(C)C)cc1Nc1nc(Nc2cccc(F)c2C(N)=O)c2cc[nH]c2n1` yielded an inhibition [1] of 31.9%, an inhibition [2] of 3.99% and an inhibition [3] of 38.4%. For the same molecule, the inhibition [4] was 1.52%, the inhibition [5] was 4.26% and the inhibition [6] was 1.95%. It also gave an inhibition [7] of 2.22%, an inhibition [8] of -0.65% and an inhibition [9] of -1.72%. The inhibition [10] was 0.5%.

For `COc1cc2ncn(-c3cc(OCc4ccccc4Cl)c(C(N)=O)s3)c2cc1OC`, the inhibition [1] was 1.64%, the inhibition [2] was 0.33% and the inhibition [3] was 0.33%. The inhibition [4] was 1.08%, the inhibition [5] was 3.55% and the inhibition [6] was 0.53%. It also gave an inhibition [7] of 1.84%, an inhibition [8] of -0.05% and an inhibition [9] of -3.1%. The inhibition [10] was -0.3%.
